Where “and” joins values, the source holds several entries; their conditions need not be identical. Identical values can stand only once. Among all 5,500 compounds or so, about 2,000 (36%) were called active. Inconclusive results (about 18%) are left out. No stated cut-off is given here; in the data, active means normalized growth mostly below about 0.91 (no sharp cut-off); inconclusive means no clear call, values can overlap the other calls; inactive means mostly above about 0.92. The list shows a part of the results.
Assay: chemical genetic growth profiling, strain panel (AID 1159580);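 further: tested at 20 µM; growth read once vehicle control cultures reached saturation at 30 °C; 1 = growth at the plate median or of vehicle wells; lower values mean less growth of the strain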
Conditions: S. cerevisiae deletion strains, growth OD

Measured: normalized growth

COc1ccc2c(c1)OC[C@@H](Cc1ccc(OC)c(OC)c1)[C@H]2O
active: locus YDR137W, strain rgp1, active compounds read low 0.806
inactive: locus YAL013W, strain DEP1, active compounds read low 0.986 | locus YAL021C, strain ccr4, active compounds read low 0.993 | locus YAL026C, strain drs2, active compounds read low 1.02 | locus YAL030W, strain snc1, active compounds read low 1.01 | locus YBL061C, strain skt5, active compounds read low 1 | locus YBR009C, strain hhf1, active compounds read low 0.993 | locus YBR021W, strain FUR4, active compounds read low 1.06 | locus YBR023C, strain chs3, active compounds read low 0.999 | locus YBR171W, strain sec66, active compounds read low 1.01 | locus YBR229C, strain ROT2, active compounds read low 1 | locus YBR231C, strain swc5, active compounds read low 1.01 | locus YBR279W, strain paf1, active compounds read low 1.02 | locus YCL011C, strain gbp2, active compounds read low 1.01 | locus YCL016C, strain dcc1, active compounds read low 1 | locus YCL029C, strain bik1, active compounds read low 0.953 | locus YCL061C, strain MRC1, active compounds read low 0.98 | locus YCL069W, strain vba3, active compounds read low 1.01 | locus YCR088W, strain abp1, active compounds read low 0.999 | locus YDL005C, strain med2, active compounds read low 0.999 | locus YDL035C, strain GPR1, active compounds read low 0.984 | locus YDL040C, strain nat1, active compounds read low 0.991 | locus YDL074C, strain BRE1, active compounds read low 0.995 | locus YDL101C, strain DUN1, active compounds read low 1 | locus YDL134C, strain PPH21, active compounds read low 1.06 | locus YDL185W, strain tfp1, active compounds read low 0.943 | locus YDL192W, strain arf1, active compounds read low 0.967 | locus YDR001C, strain nth1, active compounds read low 1 | locus YDR069C, strain doa4, active compounds read low 0.992 | locus YDR101C, strain arx1, active compounds read low 0.981 | locus YDR159W, strain sac3, active compounds read low 0.939 | locus YDR162C, strain NBP2, active compounds read low 1.01 | locus YDR195W, strain ref2 1 | locus YDR297W, strain sur2, active compounds read low 1 | locus YDR318W, strain mcm21, active compounds read low 0.981 | locus YDR334W, strain swr1, active compounds read low 1.02 | locus YDR335W, strain msn5, active compounds read low 1.01 | locus YDR388W, active compounds read low 0.969 | locus YDR392W, strain spt3, active compounds read low 0.929 | locus YDR502C, strain sam2, active compounds read low 0.983 | locus YEL003W, strain gim4, active compounds read low 1.01 | locus YEL037C, strain rad23, active compounds read low 1.01 | locus YEL061C, strain CIN8 (second series), active compounds read low 1.01 | locus YEL061C, strain CIN8, active compounds read low 0.99 | locus YER015W, strain faa2, active compounds read low 1.01 | locus YER016W, strain bim1, active compounds read low 1.01 | locus YER110C, active compounds read low 0.978 | locus YER111C, strain swi4, active compounds read low 1 | locus YER155C, strain BEM2 (second series), active compounds read low 1.01 | locus YER155C, strain BEM2, active compounds read low 0.984 | locus YER167W, strain BCK2, active compounds read low 0.957 | locus YFR010W, strain ubp6, active compounds read low 1.01 | locus YGL078C, strain dbp3, active compounds read low 0.977 | locus YGL086W, strain mad1, active compounds read low 0.989 | locus YGL167C, strain pmr1, active compounds read low 1.01 | locus YGL173C, strain kem1, active compounds read low 1.02 | locus YGL227W, strain vid30, active compounds read low 0.999 | locus YGL240W, strain doc1, active compounds read low 1.01 | locus YGL248W, strain PDE1, active compounds read low 1.03 | locus YGL253W, strain hxk2, active compounds read low 1 | locus YGR135W, strain pre9, active compounds read low 0.99 | locus YGR252W, strain gcn5, active compounds read low 1.01 | locus YHR013C, strain ard1, active compounds read low 1.01 | locus YHR027C, strain rpn1, active compounds read low 0.999 | locus YHR030C, strain SLT2, active compounds read low 0.987 and 0.938 | locus YHR079C, strain IRE1 (second series), active compounds read low 0.979 | locus YHR079C, strain IRE1, active compounds read low 0.956 | locus YHR094C, strain hxt1, active compounds read low 0.978 | locus YHR129C, strain ARP1, active compounds read low 0.994 | locus YHR142W, strain chs7, active compounds read low 0.975 | locus YHR200W, strain rpn10, active compounds read low 0.966 | locus YIL066C, strain RNR3, active compounds read low 1.01 | locus YIL073C, strain SPO22, active compounds read low 0.919 | locus YIR030C, strain dcg1, active compounds read low 0.955 | locus YJL092W, strain hpr5, active compounds read low 1.01 | locus YJL095W, strain BCK1 (second series), active compounds read low 1.01 | locus YJL095W, strain BCK1, active compounds read low 1.04 and 0.939 | locus YJL115W, strain asf1, active compounds read low 1.01 | locus YJL129C, strain trk1, active compounds read low 0.956 | locus YJL134W, strain LCB3, active compounds read low 0.991 | locus YJL154C, strain vps35, active compounds read low 1.01 | locus YJL164C, strain tpk1, active compounds read low 0.993 | locus YJL166W, strain qcr8, active compounds read low 1.01 | locus YJL168C, strain set2, active compounds read low 0.997 | locus YJL187C, strain SWE1 (second series), active compounds read low 1.01 | locus YJL187C, strain SWE1, active compounds read low 1 | locus YJR043C, strain POL32, active compounds read low 1.01
